Results on nine compounds are retold here after PubChem BioAssay (Tox21).

Assay [1] in a line: A CellTox Green Cytotoxicity Assay to monitor cytotoxicity in HEK293 cells - 40 hour (AID 1224871). Also: nearly all actives have a fitted effect of over 45% in size. The gist of the method: (§1)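 HEK293 cells, 600/well, were preincubated 5 hours and then exposed to compounds at 37 C for up to 40 hours. A cell-impermeant cyanine dye staining dead-cell DNA was read by fluorescence at 0, 8, 16, 24, 32 and 40 h time points.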
Assay [2] in a line: qHTS RealTime-Glo MT Cell Viability Assay in HepG2 cells - 8 hour (AID 1224873). Also: nearly all actives have a fitted effect of over 55% in size. The gist of the method: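 HepG2 cells mixed with RealTime-Glo MT reagents (NanoLuc plus cell-permeant prosubstrate) were seeded at 600 cells/well, incubated 5 h at 37 C/5% CO2, then pinned with compounds in DMSO; nonlytic luminescence tracked viability during 40 h treatment.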
The nature of assay [3]: A CellTox Green Cytotoxicity Assay to monitor cytotoxicity in HEK293 cells - 24 hour (AID 1224875). Also: series mostly up to about 77 µM; nearly all actives have a fitted effect of over 45% in size. An outline of the steps:
as §1

A short description of assay [4]: A CellTox Green Cytotoxicity Assay to monitor cytotoxicity in HepG2 cells - 16 hour (AID 1224876). Also: nearly all actives have a fitted effect of over 45% in size. Also: potency is read from the fitted curve at half-maximal effect. The gist of the method: (§2)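 HepG2 cells, 600/well, preincubated 5 h with CellTox Green dye, then exposed to Tox21 compounds in DMSO at 37 C for up to 40 h. Dead-cell DNA fluorescence read at the indicated time point.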
The nature of assay [5]: qHTS RealTime-Glo MT Cell Viability Assay in HepG2 cells - 32 hour (AID 1224877). Also: nearly all actives have a fitted effect of over 55% in size. Also: potency is read from the fitted curve at half-maximal effect. The gist of the method: (§3)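 HepG2 suspension premixed with RealTime-Glo reagents is plated at 600 cells per well and left 5 h at 37 C/5% CO2. Compounds in DMSO then go in, and bioluminescence reflecting viable cell number is recorded over 40 h.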
(In general: In qHTS, concentration-response curves come from the screen itself.)

The nature of assay [6]: A CellTox Green Cytotoxicity Assay to monitor cytotoxicity in HepG2 cells - 24 hour (AID 1224878). Also: nearly all actives have a fitted effect of over 45% in size. Also: potency is read from the fitted curve at half-maximal effect. The gist of the method: as §2
A short description of assay [7]: A CellTox Green Cytotoxicity Assay to monitor cytotoxicity in HepG2 cells - 40 hour (AID 1224879). Also: nearly all actives have a fitted effect of over 40% in size. Also: potency is read from the fitted curve at half-maximal effect. The gist of the method: as §2
Assay [8] in a line: qHTS RealTime-Glo MT Cell Viability Assay in HEK293 cells - 0 hour (AID 1224880). Also: nearly all actives have a fitted effect of over 45% in size. Also: potency is read from the fitted curve at half-maximal effect. An outline of the steps: (§4)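 600 cells/well were plated with the nonlytic NanoLuc/prosubstrate reagent, pre-incubated 5 h, then given 23 nL of compound in DMSO. Incubation at 37 C for 40 h, with luminescence from viable-cell-reduced substrate read repeatedly from 0 h.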
Assay [9] can be described thus: A CellTox Green Cytotoxicity Assay to monitor cytotoxicity in HEK293 cells - 32 hour (AID 1224881). Also: nearly all actives have a fitted effect of over 40% in size. The gist of the method: as §1
Assay [10] is described as follows: A CellTox Green Cytotoxicity Assay to monitor cytotoxicity in HepG2 cells - 32 hour (AID 1224883). Also: nearly all actives have a fitted effect of over 50% in size. Also: potency is read from the fitted curve at half-maximal effect. An outline of the steps: as §2
Assay [11] can be described thus: A CellTox Green Cytotoxicity Assay to monitor cytotoxicity in HEK293 cells - 8 hour (AID 1224884). Also: nearly all actives have a fitted effect of over 35% in size. An outline of the steps: as §1
The nature of assay [12]: qHTS RealTime-Glo MT Cell Viability Assay in HepG2 cells - 16 hour (AID 1224885). Also: nearly all actives have a fitted effect of over 50% in size. An outline of the steps: as §3
The nature of assay [13]: A CellTox Green Cytotoxicity Assay to monitor cytotoxicity in HEK293 cells - 16 hour (AID 1224888). Also: nearly all actives have a fitted effect of over 35% in size. The gist of the method:
as §1

The nature of assay [14]: qHTS RealTime-Glo MT Cell Viability Assay in HepG2 cells - 0 hour (AID 1224889). Also: nearly all actives have a fitted effect of over 50% in size. The gist of the method: as §3
Assay [15] in a line: A CellTox Green Cytotoxicity Assay to monitor cytotoxicity in HepG2 cells - 8 hour (AID 1224890). Also: nearly all actives have a fitted effect of over 45% in size. The gist of the method:
as §2

Assay [16] can be described thus: qHTS RealTime-Glo MT Cell Viability Assay in HEK293 cells - 16 hour (AID 1224872). Also: top concentration of the series differs between compounds; nearly all actives have a fitted effect of over 50% in size. An outline of the steps: (§5)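 Reads taken at 0, 8, 16, 24, 32 and 40 h from the same wells. HEK293 cells (600/well) carried RealTime-Glo reagents from seeding, with compound added after a 5 h settle at 37 C.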
Assay [17] in a line: qHTS RealTime-Glo MT Cell Viability Assay in HEK293 cells - 40 hour (AID 1224874). Also: nearly all actives have a fitted effect of over 50% in size. Also: potency is read from the fitted curve at half-maximal effect. Particulars: RealTime-Glo luminescence; max response: active compounds read low. An outline of the steps: as §4
Assay [18] in a line: A CellTox Green Cytotoxicity Assay to monitor cytotoxicity in HepG2 cells - 0 hour (AID 1224882). Also: nearly all actives have a fitted effect of over 35% in size. An outline of the steps:
as §2

Assay [19] can be described thus: qHTS RealTime-Glo MT Cell Viability Assay in HEK293 cells - 24 hour (AID 1224886). Also: nearly all actives have a fitted effect of over 50% in size. Also: potency is read from the fitted curve at half-maximal effect. The gist of the method: as §5
Assay [20] in a line: qHTS RealTime-Glo MT Cell Viability Assay in HEK293 cells - 8 hour (AID 1224887). The gist of the method: as §4

Unmarked numbers belong to inactive results. Results filed as inconclusive are left out. Active and inactive are the calls of the source. Calls follow the shape of the dose curve; as a rule, active = well fitted curve in the direction sought with a large enough effect in the repeat runs; inconclusive = weak or mixed curves; inactive = no such curve, though single readings can be large; an effect the other way counts as inactive or inconclusive.
% is scaled to controls: 0 for no effect and ±100 for the full control effect.

For the compound `C/C(=C(/OCCOc1ccc(Cl)cc1)c1ccc(Cl)cc1Cl)n1ccnc1`, the Potency result in [1], in [2], in assay [3], in [4], in assay [5] and in assay [6] was “inactive” throughout. Also, the Potency result in assay [7], in assay [8], in assay [9], in assay [10], in [11] and in assay [12] was “inactive” each time. For the same compound, the Potency entry in assay [13], in assay [14] and in assay [15] was “inactive” each time.
With `CCCCCCCCCCCCCCCC(=O)OC[C@H](O)[C@H]1OC(=O)C(O)=C1O`, the Potency entry in assay [16], in assay [2], in assay [4], in assay [5], in assay [6] and in assay [7] was “inactive” each time. Moreover, the Potency result in assay [18], in [10], in assay [12], in [19], in assay [20] and in assay [14] was “inactive” each time. The Potency result in assay [15] is “inactive”. Further, the max response in assay [17] was -4.9%.
`NNc1nc(-c2ccccc2)cs1`: the Potency entry in assay [1], in assay [3], in [4], in assay [5], in assay [6] and in assay [7] was “inactive” each time. The Potency result in [8], in assay [9], in assay [18], in assay [10], in assay [12] and in assay [14] was “inactive” each time. For the same compound, in assay [15], the Potency result is “inactive”.
For `Cc1ccc(O)c2ncccc12`, the Potency result in assay [16], in assay [2], in [3], in assay [4], in assay [5] and in assay [8] was “inactive” throughout. Besides, the Potency entry in assay [18], in assay [11], in assay [12], in assay [19], in assay [20] and in [13] was “inactive” in each case. Besides, the Potency result in assay [15] is “inactive”. In [17], the max response was -18.6%. Besides, the Potency in [7] is 7.56 µM (active); in [10] it was 8.49 µM (active).
For the compound `O=C(NOCC1CC1)c1ccc(F)c(F)c1Nc1ccc(I)cc1Cl`, the Potency entry in assay [1], in assay [3], in assay [4], in [9], in assay [18] and in assay [11] was “inactive” each time. Further, the Potency entry in [12], in assay [13], in assay [14] and in assay [15] was “inactive” in each case. Also, the Potency was 23.9 µM (active) in [17]; 0.0425 µM (active) in assay [6]; 0.107 µM (active) in assay [7]; 16.9 µM (active) in assay [8]; 0.0849 µM (active) in assay [10].
For `O=C(Nc1cccc(C(F)(F)F)c1)c1cc(Br)cc(Br)c1O`, the Potency entry in [3], in assay [4], in assay [9], in assay [18], in assay [11] and in assay [20] was “inactive” each time. In addition, the Potency entry in assay [13] and in [15] was “inactive” each time. The Potency in assay [6] was 19.5 µM (active); in assay [7], 19.5 µM (active); in assay [10], 17.4 µM (active); in assay [19], 4.9 µM (active).
Regarding `CCN(C(=O)N(CC)c1ccccc1)c1ccccc1`, the Potency entry in assay [2], in assay [3], in assay [4], in assay [5], in assay [6] and in assay [7] was “inactive” throughout. Further, the Potency result in assay [8], in [9], in assay [18], in assay [10], in [11] and in assay [12] was “inactive” each time. Besides, the Potency entry in assay [13], in assay [14] and in [15] was “inactive” throughout.
With `Cc1cc(C2CCCCC2)n(O)c(=O)c1`, the Potency result in assay [2], in assay [3], in assay [4], in assay [5], in [6] and in assay [8] was “inactive” in each case. Further, the Potency entry in assay [9], in assay [18], in assay [10], in assay [11], in assay [12] and in assay [13] was “inactive” throughout. Also, the Potency entry in assay [15] was “inactive”. For the same compound, the Potency in assay [17] is 1.69 µM (active).
Turning to `CSc1ccc2c(c1)C(N1CCN(C)CC1)Cc1ccccc1S2` (stereo not given), the Potency entry in assay [16], in assay [2], in [18], in [11], in assay [20] and in assay [13] was “inactive” throughout. Moreover, the Potency in [4] was 26.8 µM (active); in assay [5], 23.9 µM (active); in [6], 23.9 µM (active); in assay [7], 23.9 µM (active); in assay [10], 23.9 µM (active).
